Source: PubChem BioAssay
EPAC1 ag val: validation of human EPAC1 agonists | EPAC1 Rap1b BODIPY-GDP exchange, fluorescence | Potency, µM, actives largely listed as activators | actives 1% (n = 16,000) | AID 1645883; further: nearly all actives have a fitted effect of over 70% in size
EPAC2 ant val: validation of human EPAC2 antagonists; Q8WZA2; EPAC2 Rap1B BODIPY-GDP exchange, fluorescence; Potency, µM (highest dose often 112 µM), most hits filed as inhibitors; actives 1.7% (n = 16,000); AID 1645886; further: nearly all actives have a fitted effect of over 40% in size
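Normalized against a 6.5 mM cAMP agonist control, compounds were tested on 100 nM EPAC2 exchanging Rap1B-bound BODIPY-GDP (250 nM) for 50 uM GDP. Fluorescence drop (ex 480, em 540 nm) was tracked at room temperature over 30 min at 5-min intervals.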
Of the large screens only hits and unclear results are named; the others gave an inactive call; ! = not confirmed by another sample. A selection: hits, their analogues and other compounds. The true share with any hit is near 2.9%. The call rests on the fitted dose curve; in most records, active means well fitted curve in the direction sought with a large enough effect; inconclusive means small, poorly fitted or top-dose-only effect, or another doubt; inactive means no such curve, though single readings can be large; an effect the other way counts as inactive or inconclusive.

CC1(C)C2CC[C@]3(C)[C@H](C(=O)C=C4[C@@H]5C[C@@](C)(C(=O)O)CC[C@]5(C)CC[C@]43C)[C@@]2(C)CC[C@@H]1O[C@H]1O[C@H](C(=O)O)[C@@H](O)[C@H](O)[C@H]1O[C@@H]1O[C@H](C(=O)O)[C@@H](O)[C@H](O)[C@H]1O (some centres not stated)	EPAC2 ant val inconclusive
O=C(O)c1ccccc1Nc1cccc(C(F)(F)F)c1	EPAC2 ant val 35.5µM!
OCC1OC(Oc2cccc3cccnc23)C(O)C(O)C1O (configuration not stated)	none
O=C(CO)[C@@H](O)[C@H](O)[C@H](O)CO	none
O=C(O)[C@@H]1C[C@H](CP(=O)(O)O)CCN1	none
O=C(O)c1ccccc1Nc1ccccc1	none
CC1(C)[C@@H](O)CC[C@]2(C)C3C(=O)C=C4C5C[C@@](C)(C(=O)O)CC[C@]5(C)CC[C@@]4(C)[C@]3(C)CC[C@@H]12 (some centres not stated)	EPAC2 ant val 3.98µM
CCN(Cc1ccncc1)Cc1ccc2c(c1)CN(C(=O)c1ccc(C)cc1)CCO2	none
CC(c1ccon1)N(C)C(=O)c1cnn(-c2ncc3c(n2)-c2ccccc2CC3)c1C1CC1 (configuration not stated)	none
COc1cccc(C(=O)NCc2nc(-c3cccc(NC(=O)c4ccoc4C)c3)oc2C)c1OC	none
CC[C@@]1([C@@H]2O[C@@H]([C@H]3O[C@@](O)(CO)[C@H](C)C[C@@H]3C)C[C@@H]2C)CC[C@H]([C@]2(C)CC[C@]3(C[C@H](O)[C@@H](C)[C@@H]([C@@H](C)[C@@H](OC)[C@H](C)C(=O)O)O3)O2)O1 (stereo in doubt)	none
O=C(O)c1cc(O)c2c(c1)[C@H]([C@H]1c3cc(C(=O)O)cc(O)c3C(=O)c3c(O[C@@H]4O[C@H](CO)[C@@H](O)[C@H](O)[C@H]4O)cccc31)c1cccc(O[C@@H]3O[C@H](CO)[C@@H](O)[C@H](O)[C@H]3O)c1C2=O	EPAC1 ag val inconclusive, EPAC2 ant val 79.4µM
CC1c2ccccc2CN1NC(=O)c1ccc(Cl)c(S(N)(=O)=O)c1 (configuration not stated)	none
